Screening data (PubChem BioAssay)
MEP2-GFP yeast: alters MEP2-GFP fluorescence in TOR pathway yeast screen; S. cerevisiae MEP2-GFP strain, flow cytometry GFP, 3 h; 100% = DMSO control level; GFP response vs DMSO, % at 10 µM; actives 0.51% (n = 330,000);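 active means GFP response versus DMSO above a set limit, roughly screen mean plus 3 SD, cut at about 180% in these data; inconclusive means fewer than 70 cells counted for a yeast strain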;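 further: median GFP fluorescence of the barcode-gated MEP2-GFP cells per well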
RPL19A TOR yeast: yeast TOR pathway RPL19A-GFP modulation | S. cerevisiae RPL19A-GFP strain, flow cytometry, 3 h; active compounds read low | percent response vs DMSO, % at 10 µM | actives 0.3% (n = 330,000) | AID 2025;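 active means percent response vs DMSO below 50%; inconclusive means fewer than 70 events counted for the yeast strain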;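 further: median channel GFP fluorescence of the barcoded RPL19A-GFP strain; ratio of sample median GFP to plate DMSO average so 100% = DMSO; lower means less RPL19A-GFP as with rapamycin TOR inhibition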
LAP4-GFP MLPCN: modulators of TOR pathway LAP4-GFP in S. cerevisiae; S. cerevisiae LAP4-GFP multiplex, flow cytometry GFP, 3 h; median GFP as percent of DMSO wells; GFP response vs DMSO, % at 10 µM; actives 0.34% (n = 320,000);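 active means GFP response vs DMSO above a set limit, about the screen mean plus 3 SD, cut at about 150% in these data; inconclusive means under 70 cell events counted for the yeast strain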
AGP1 TOR yeast: modulators of TOR pathway AGP1-GFP in S. cerevisiae. AID 2066. GFP response vs DMSO, % at 10 µM. S. cerevisiae AGP1-GFP multiplex flow cytometry, 3 h; GFP as percent of DMSO wells. actives 0.02% (n = 320,000);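 active means GFP response relative to DMSO above a set limit, near screen average plus 3 SD, cut at about 150% in these data; inconclusive means fewer than 70 cells counted for the yeast strain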;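 further: median GFP channel fluorescence of the gated AGP1 strain per well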
CIT2-GFP yeast: modulators of TOR pathway CIT2-GFP in S. cerevisiae. S. cerevisiae CIT2-GFP strain, flow cytometry, 3 h; 100 means same as DMSO wells. GFP response vs DMSO, % at 10 µM. actives 0.065% (n = 320,000). AID 2029;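 active means GFP response relative to DMSO above a set limit, near the screen mean plus 3 SD, cut at about 150% in these data; inconclusive means Fewer than 70 cells measured for a yeast strain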;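 further: ratio of well median GFP fluorescence to mean of DMSO wells on the plate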
Pemphigus Ab inh: inhibitors of pemphigus antibody binding to human desmoglein-3; actives 0.48% (n = 310,000); P32926; DSG3-coupled beads, scFv-anti-DSG3-GFP binding, flow cytometry; active compounds read low; binding (percent of control), % at 10 µM;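 active means binding more than 3 SD below its plate's average and above zero; inconclusive means below that plate limit but binding exactly zero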;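 further: hits lower antibody fragment binding to DSG3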
Target sequence (P32926 whole entry, looked up, the tested form may be a part): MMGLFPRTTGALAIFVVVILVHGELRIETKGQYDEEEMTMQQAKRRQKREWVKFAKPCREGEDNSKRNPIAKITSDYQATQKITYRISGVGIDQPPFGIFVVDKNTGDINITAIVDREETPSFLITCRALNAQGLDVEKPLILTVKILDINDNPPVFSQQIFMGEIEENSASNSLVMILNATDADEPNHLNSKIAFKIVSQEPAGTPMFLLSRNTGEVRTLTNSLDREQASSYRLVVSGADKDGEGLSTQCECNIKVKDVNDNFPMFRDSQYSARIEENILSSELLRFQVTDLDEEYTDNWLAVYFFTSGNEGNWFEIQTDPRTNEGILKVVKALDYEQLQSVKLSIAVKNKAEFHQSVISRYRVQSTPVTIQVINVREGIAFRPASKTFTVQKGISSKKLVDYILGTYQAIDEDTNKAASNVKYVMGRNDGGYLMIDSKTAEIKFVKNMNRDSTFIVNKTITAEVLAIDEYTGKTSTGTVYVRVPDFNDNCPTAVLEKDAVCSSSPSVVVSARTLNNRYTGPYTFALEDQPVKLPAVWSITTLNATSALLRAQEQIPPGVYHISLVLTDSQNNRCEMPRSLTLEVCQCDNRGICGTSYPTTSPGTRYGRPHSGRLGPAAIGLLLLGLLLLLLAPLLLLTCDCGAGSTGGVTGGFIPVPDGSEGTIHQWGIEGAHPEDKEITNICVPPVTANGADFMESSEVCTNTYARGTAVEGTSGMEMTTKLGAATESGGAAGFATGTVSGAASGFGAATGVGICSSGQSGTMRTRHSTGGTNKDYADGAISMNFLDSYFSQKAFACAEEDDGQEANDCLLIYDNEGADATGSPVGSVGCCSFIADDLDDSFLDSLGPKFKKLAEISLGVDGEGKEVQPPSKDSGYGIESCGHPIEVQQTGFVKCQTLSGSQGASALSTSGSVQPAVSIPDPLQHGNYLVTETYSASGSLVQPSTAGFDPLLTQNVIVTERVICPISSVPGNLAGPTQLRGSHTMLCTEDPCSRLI
* marks the source's active call; other numbers are inactive results; ? = inconclusive; / = not tested or not shown; ! = a repeat was not active; [ ] = remark or other dose. An excerpt weighted towards active compounds, which were near 1.2% of everything screened.

SMILES	MEP2-GFP yeast	RPL19A TOR yeast	LAP4-GFP MLPCN	AGP1 TOR yeast	CIT2-GFP yeast	Pemphigus Ab inh
Cc1c(Br)c(O)c(Br)c2sc(=O)oc12	100	48*	177*	57	76	102
c1ccc(-c2nc(N3CCN(c4ccccc4)CC3)nc(-n3ccnc3)n2)cc1	243*[may fluoresce violet]	59	127	20	?	104
COc1ccc(CN(C)C(=O)C23CC4CC(CC(C4)C2)C3)c(OC)c1	?	47*[may fluoresce violet]	?	?	?	110
O=C1C(=O)c2ccc(-c3ccccc3)cc2-c2ccccc21	103	98	158*	92	76	97
O=C(O)CN1CCN(Cc2ccccc2F)C1=O	89	97	114	103	92	105
CCOc1cc(/C=N/NC(=O)c2cccc(S(=O)(=O)N3CCCC3)c2)ccc1OCC(=O)N(C)C	89	89	92	95	87	122
O=C(c1ccc(Cl)cc1)[C@@H]1[C@@H]2C(=O)N(c3ccccc3)C(=O)[C@@H]2C2c3ccccc3C=NN21 (some centres not stated)	99	107	95	101	98	78*
O=C1C(c2ccnc3ccccc23)=C(O)c2ccccc21	97	73	103	72	78	106
Cc1csc2c(=O)sc(NC(=O)c3cccs3)nc12	596*[may fluoresce violet]	48*[may fluoresce violet]	88	22	?	100
CC(=NO)c1ccc2c(c1)C(=NO)c1ccccc1-2	/	/	/	/	/	102
CC(=O)c1cccc(NC(=O)CSc2nc(C3CC3)nc3ccccc23)c1	173	32*[may fluoresce violet]	66	?	?	122
CCOC(=O)C1CCN(Cc2cc(Cl)c3ccccc3c2O)CC1	104	102	126	93	78	96
Cc1ccc(C)c(N(CC(=O)N/N=C/c2ccc(-c3ccc([N+](=O)[O-])cc3)o2)S(=O)(=O)c2ccccc2)c1	107	103	98	107	101	85*
CN1C=CC=C/C1=C1\SC(=S)N(N)C1=O	293*[may fluoresce violet]	44*[may fluoresce violet]	68	?	?	/
COc1ccc(OC)c(Nc2ncnc3sccc23)c1	107	100	98	98	98	85
CCc1cc(=O)oc2c(CN3CCCC3)c(O)c(Cl)cc12	248*	33*	83	68	94	/
Cc1ccc(-c2nc(CS(=O)CC(=O)NCCCc3ccccc3)c(C)o2)cc1 (configuration not stated)	90	97	91	101	103	100
CN1c2ccccc2N(C)C1(C)c1ccccc1	186*[may fluoresce violet]	39*[may fluoresce violet]	92	20	?	84
O=C(CN(C(=O)c1csnn1)c1ccccc1F)NCc1ccccc1	102	99	105	97	100	110
COc1ccccc1CNC(=O)CS(=O)Cc1nc(-c2ccc(OC)c(OC)c2)oc1C (configuration not stated)	103	44*	78	26	92	100
O=C(NCCc1ccccc1)C(c1ccccc1F)N(C(=O)c1csnn1)C1CC1 (configuration not stated)	217*[may fluoresce violet]	38*[may fluoresce violet]	62	?	?	108
O=C(O)CSc1ncnc2sc(-c3ccccc3)cc12	108	111	103	104	111	110
COc1ccc(OC)c(NC(=O)C2CCN(S(=O)(=O)c3cccs3)CC2)c1	104	102	94	111	103	97
CN(C)CCCn1c2c3ccccc3ccc2c2oc(=O)c3ccccc3c21	/	/	/	/	/	70*
CCOC(=O)N1CCN(C(=O)CCc2ccc(S(=O)(=O)NCCc3ccccc3)cc2)CC1	193*	108	161*	108	153*	93
SMILES	MEP2-GFP yeast	RPL19A TOR yeast	LAP4-GFP MLPCN	AGP1 TOR yeast	CIT2-GFP yeast	Pemphigus Ab inh
O=C(CC1C(=O)NCCN1Cc1ccc(-c2ccccc2)cc1)NCc1ccccc1 (configuration not stated)	102	103	105	111	111	97
CN(C)CCCn1c(=S)[nH]c2ccccc2c1=O	99	95	106	97	96	111
CC(C)c1ccc(-c2nc(N3CCOCC3)[nH]c(=O)c2C#N)cc1	108	98	102	103	101	104
O=C(CN1CCCC1)Nc1cc(C(F)(F)F)ccc1Cl	98	94	96	101	103	94
Oc1c(Cl)c(Cl)c2ncccc2c1Cl	/	/	/	/	/	94
COC(=O)Nc1ccc2c(c1)N(C(=O)CCN1CCN3CCCC3C1)c1ccccc1CC2 (configuration not stated)	229*!	80	157*!	131	100	92
CC(=O)Nc1ccc2sn(-c3ccccc3)c(=O)c2c1	/	/	/	/	/	49*
CCOC(=O)c1ccc(NC(=O)Nc2ncccc2C)cc1	101	111	99	93	81	96
COC(=O)c1[nH]c2ccc(Br)cc2c1NC(=O)CN1CCN(C2CCCCC2)CC1	281*[may fluoresce violet]	17*[may fluoresce violet]	97	71	?	100
Cc1ccc2c(c1)nnn2C1CCN(S(=O)(=O)c2ccc(C(=O)N3CC(C)CC(C)C3)cc2)CC1 (configuration not stated)	317*[may fluoresce violet]	30*[may fluoresce violet]	78	?	?	/
CCN(CC)S(=O)(=O)c1ccc2c(c1)c(=O)c(C(=O)N1CCN(c3ccccn3)CC1)cn2C	211*[may fluoresce violet]	58	74	?	?	95
Cc1nn(-c2ccccc2)nc1-c1nnc(-c2ccc(C(F)(F)F)cc2)o1	97	97	129	108	109	76*
COc1ccc(-c2cn3c(C)c(C(=O)NC(C)(C)C)sc3n2)cc1	102	97	110	93	89	109
O=C(Nc1ccc(Cl)c(Cl)c1)N(CCCN1CCOCC1)Cc1cccnc1	180*[may fluoresce violet]	50*[may fluoresce violet]	91	19	?	85
Cc1nn(-c2ccc(Cl)cc2)c2sc(C(=O)N3CCN(c4ccccn4)CC3)cc12	97	90	88	89	88	105
O=C(Nc1ccnn1C1CCN(C(=O)c2cccnc2)CC1)c1cccc(F)c1	/	/	/	/	/	105
CCN(CC)S(=O)(=O)c1ccc(Nc2ccc(-c3ccc4c(c3)OCCO4)nn2)cc1	98	94	95	95	97	101
COc1ncc(-c2ccc3c(c2)S(=O)(=O)c2cccc(C(=O)O)c2C3=O)cn1	103	99	105	104	97	106
COc1ccc(Cc2nnc(NC(=O)c3ccccc3F)s2)cc1	914*	74	294*	155*	141	122
